Source: PubChem BioAssay
PLK1 PBD block = PLK1 (human) polo-box domain binding inhibition; Plk1 PBD binding of FITC phosphopeptide, fluorescence polarization; 2.8% of 360,000 active; AID 720504; Potency, µM, actives largely listed as inhibitors; P53350; further: series mostly up to about 57 µM; nearly all actives have a fitted effect of over 65% in size
PI5P4K alpha inh = PI5P4K alpha (human) kinase inhibition. P48426. PI5P4Kalpha enzyme, ADP-Glo luminescence, 60 min; hits give low values. max response, %. 1.2% of 330,000 active. AID 652105; active means max response of -50% or lower; inconclusive means between -30% and -50%; inactive means -30% or higher; further: value at the top dose of about 77 µM
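ADP-Glo luminescence end-point read after a 60 min room-temperature kinase reaction of PI5P4Kalpha plus substrate, initiated with ATP at 5 microM final. Buffer: 0.038 M HEPES pH 7.4, EGTA, 0.1% CHAPS, 5% DMSO.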
TCR act = activates T cell receptor signaling. 330,000 tested, under 10 active. primary human leukocytes, anti-CD3, IL-2 HTRF, 48 h. AID 504894. Potency, µM (highest dose often 9.22 µM), most hits filed as activators
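IL-2 produced over 48 hr by a-CD3 bead-stimulated primary human leukocytes exposed to compounds was detected with a homogeneous time-resolved FRET immunoassay, 665nm acceptor signal after 320nm excitation.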
WRN helicase inh = inhibitors of human WRN helicase; WRN helicase unwinding, fluorescent forked duplex, kinetic; Potency, µM (series often up to 114 µM), usual class: inhibitors; 0.46% of 360,000 active; further: nearly all actives have a fitted effect of over 55% in size
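Kinetic fluorescence helicase assay: unwinding of a quenched forked DNA duplex (100 nM final) with 2 mM ATP final raises red fluorescence (525/598 nm). Compounds sat 15 min at room temperature with 20 nM WRN beforehand.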
VDR inhibitor = blocks the human vitamin D receptor; AID 504847; Potency, µM, usual class: inhibitors; 0.93% of 400,000 active; VDR-SRC2-3 peptide fluorescence polarization, 2 h
Target sequence (P11473 whole entry, looked up): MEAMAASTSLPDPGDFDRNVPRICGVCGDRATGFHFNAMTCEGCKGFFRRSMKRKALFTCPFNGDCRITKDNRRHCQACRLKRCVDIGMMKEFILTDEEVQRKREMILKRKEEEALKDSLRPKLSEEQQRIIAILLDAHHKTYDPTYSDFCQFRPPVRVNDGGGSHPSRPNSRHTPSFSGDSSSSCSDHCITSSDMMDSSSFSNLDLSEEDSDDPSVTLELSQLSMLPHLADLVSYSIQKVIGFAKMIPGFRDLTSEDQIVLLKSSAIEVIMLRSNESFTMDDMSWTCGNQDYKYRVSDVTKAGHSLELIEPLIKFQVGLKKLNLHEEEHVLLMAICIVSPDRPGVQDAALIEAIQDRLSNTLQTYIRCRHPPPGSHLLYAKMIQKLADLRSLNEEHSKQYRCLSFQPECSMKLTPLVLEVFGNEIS
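Compounds are added to VDR with labelled SRC2-3 coactivator peptide and held 2 h at room temperature. Inhibition of the VDR–peptide interaction is then read as a change in fluorescence polarization.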
FEN1 inh = human FEN1 inhibition | 0.35% of 390,000 active | Potency, µM (highest dose often 114 µM), actives largely listed as inhibitors | Recombinant FEN1 flap cleavage, fluorescence, 15 min; further: nearly all actives have a fitted effect of over 65% in size
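Potency values derive from four-parameter Hill fits of normalized qHTS data. The reaction used 10 nM FEN1 preincubated 15 min at room temperature with compound, then 50 nM DNA substrate, read at 0 and 15 min.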
Hits are given with their value; i = inactive; ? = inconclusive; nt = no result shown; [ ] = another dose, or the depositor's remark. Sampled rows, rich in hits. Any-hit rate of the full collection: about 3.7%. Unless noted, the call rests on the fitted dose curve; in most records, active means well fitted curve in the direction sought with a large enough effect; inconclusive means small, poorly fitted or top-dose-only effect, or another doubt; inactive means no such curve, though single readings can be large; an effect the other way counts as inactive or inconclusive.

SMILES | PLK1 PBD block | PI5P4K alpha inh | TCR act | WRN helicase inh | VDR inhibitor | FEN1 inh
COc1ccc(CCn2c(-c3ccc(C(C)(C)C)cc3)n[nH]c2=S)cc1OC | 37.7µM | i | i | i | i | i
CCON1C(=O)C2(CCCCC2)C(=O)C12C=CCCC2 (configuration not stated) | i | i | i | i | i | i
COc1ccccc1CNC(=O)CSc1ccsc1[N+](=O)[O-] | i | ? | i | i | i | i
COC(=O)c1ccc(Oc2c(Cl)cccc2[N+](=O)[O-])cc1 | 21µM | i | i | i | ? | i
CCCCCCCOc1ccc(C2(C)NC(=O)NC2=O)cc1 (configuration not stated) | i | i | nt | i | i | i
COc1cc(NC(=O)c2cc(Cl)ccc2Cl)ccc1NC(=O)c1cc2ccccc2o1 | nt | nt | nt | nt | i | i
O=[N+]([O-])c1ccc(N=NNc2ccccc2)cc1 | 30µM | i | i | i | i | i
Nc1ccc2cccnc2c1 | nt | nt | nt | nt | nt | i
CN1C(=O)CC(=O)N(C)c2cc(S(=O)(=O)N(C)Cc3ccccc3)ccc21 | 7.52µM | i | i | i | ? | i
CCCCC(=O)OCC(=O)C1(O)Cc2c(O)c3c(c(O)c2C(OC2CC(NC(=O)C(F)(F)F)C(O)C(C)O2)C1)C(=O)c1c(OC)cccc1C3=O (configuration not stated) | i | i | i | 7.9µM | i | i
Cn1c(=NC(=O)c2ccccc2[N+](=O)[O-])sc2cc(S(C)(=O)=O)ccc21 | i | i | i | i | i | i
COc1c(O)c(=O)n2c3ccccc3c3ccnc1c32 | i | i | i | i | i | 11µM
O=C1OC2(c3ccccc31)c1cc(I)c(O)c(I)c1Oc1c2cc(I)c(O)c1I | nt | nt | nt | nt | 4.47µM | nt
Cc1cccn2c(=O)c(/C=C(\C#N)C(=O)NC3CCS(=O)(=O)C3)c(N3CCC(C(N)=O)CC3)nc12 (configuration not stated) | i | i | i | i | i | i
COc1cc(/C=C2/SC(=S)N(Cc3ccccc3)C2=O)ccc1OS(C)(=O)=O | i | i | i | i | i | i
NS(=O)(=O)c1ccc(NC(=O)/C=C/c2ccco2)cc1 | ? | -63.4 | i | ? | i | i
COc1ccc(N(C(=O)c2ccc(Cl)cc2)S(=O)(=O)c2ccc(C)cc2)cc1 | nt | nt | nt | nt | i | i
O=[N+]([O-])c1cccc(/C=N/NC2=NS(=O)(=O)c3ccccc32)c1 | 27µM | i | i | i | i | i
COc1ccccc1-c1cc(Nc2ccn[nH]2)ncn1 | nt | nt | nt | nt | 44.7µM | nt
COC(=O)C(C(C)=O)C(NC(=O)OC(C)(C)C)c1ccccc1 (configuration not stated) | nt | nt | nt | nt | i | nt
O=C(CNC(=O)c1ccccc1)Sc1ccccc1 | 4.7µM | i | i | i | 45µM | i
O=C(NCc1ccc(Cl)cc1)C1CCCN(c2nc3ccccc3n3cccc23)C1 (configuration not stated) | nt | nt | nt | nt | i | i
CN1CCN(c2nc(-c3ccccn3)nc3ccccc23)CC1 | i | nt | i | i | i | i
COc1cc(C(=O)NCCc2ccc(S(N)(=O)=O)cc2)cc(OC)c1OC | i | nt | i | i | i | i
S=c1[nH]nc(-c2cc(-c3ccccc3)n[nH]2)n1/N=C/c1ccc(Cl)c(Cl)c1 | ? | i | i | 35µM | i | ?
SMILES | PLK1 PBD block | PI5P4K alpha inh | TCR act | WRN helicase inh | VDR inhibitor | FEN1 inh
Cn1nnnc1SCC1=C(C(=O)O)N2C(=O)C(NC(=O)C(O)c3ccccc3)C2SC1 (configuration not stated) | nt | nt | nt | nt | 50µM | nt
CCOC(=O)CN1C(=O)S/C(=C\c2ccc(-c3ccc(C(=O)O)c(Cl)c3)o2)C1=O | i | ? | i | i[11.6 µM] | ? | ?
CCn1cc(/C=C/C(=O)Nc2ccc(C)cc2Br)cn1 | i | i | i | i | i | i
CCC(CC)c1nnc(NC(=O)COc2ccc3c(c2)OCO3)s1 | 13µM | i | i | i | 79µM | i
COC(=O)N1C(=O)[C@](c2ccc(Cl)cc2)(C(C)C)N1C(=O)OC | 23.8µM | i | i | i | ? | i
COc1ccc2[nH]c(=O)c(CN(C3CCCCC3)C(c3nnnn3Cc3ccco3)C(C)C)cc2c1 (configuration not stated) | ? | -67 | i | ? | ? | i
O=c1c2ccccc2[nH]c(=S)n1Cc1cccnc1 | 27µM | nt | i | i | i | i
COC(=O)c1c(N2C(=O)CC(Sc3ccccc3C(=O)O)C2=O)sc2c1CCCC2 (configuration not stated) | 24µM | i | i | i | i | i
O=c1oc2c(-c3ccc([N+](=O)[O-])cc3)cc(O)cc2s1 | i | -59 | i | 56µM | i | i
O=C(NC(NC(=S)Nc1ccccc1Cl)C(Cl)(Cl)Cl)c1cccc(Cl)c1 (configuration not stated) | ? | i | i | i | i | i
C=C/C(C)=C/C[C@H]1C(=C)CCC2[C@](C)(C(=O)O)CCC[C@@]21C (some centres not stated) | 19µM | i | i | i | i | i
COc1cc(/C=C2\SC(=S)N(NS(=O)(=O)c3ccccc3)C2=O)cc(OC)c1OC | i | i | i | i | ? | i
Cc1ccc(S(=O)(=O)NN2C(=O)/C(=C/c3cccs3)SC2=S)cc1 | ? | -59 | i | i | i | i
C/C=C1\COC(C(=O)NCCOCCO)(C(F)(F)F)C=C1C=C1CCCCC1 (configuration not stated) | nt | nt | nt | nt | ? | i
NC(=S)NNC(=O)C12CC3CC(CC(C3)C1)C2 | 27µM | i | i | i | i | i
O=C(O)c1ccc(NC2=C/C(=N/S(=O)(=O)c3ccccc3)c3ccccc3C2=O)cc1 | 11µM | ? | nt | ? | ? | ?
CN(C)c1ccc(N=Nc2ccc(S(=O)(=O)O)cc2)cc1 | nt | nt | nt | nt | nt | i
O=C(NCc1cccs1)c1ccc2c(c1)N(Cc1cccc(F)c1)C(=O)c1ccccc1S2 | nt | nt | nt | nt | i | i
O=C(O)c1cc2cccc(S(=O)(=O)N3CCCCC3)c2cc1O | i | -64 | i | i | i | i
COc1ccc(C(C#N)=C2C=C(Cl)C(=NO)C=C2Cl)cc1 | 21µM | i | nt | i | nt | nt
CC(NC(=O)c1ccc2c(c1)sc1nc(-c3ccc(F)cc3)cn12)C12CC3CC(CC(C3)C1)C2 (configuration not stated) | nt | nt | nt | nt | i | i
O=c1cc(CO)oc(C(Nc2ccccn2)c2ccc(C(F)(F)F)cc2)c1O (configuration not stated) | ? | i | i | i | ? | i
COC(=O)C1=CN(c2ccc(OC)cc2OC)C(N)=C(C#N)C1c1ccccc1F (configuration not stated) | i | i | nt | i | nt | nt
N#Cc1c(=O)c2nc(NCCCO)ncc2n2c(=O)c3ccccc3[nH]c12 | i | -65.2 | i | ? | i | ?
COc1cc(OC)c(OC)cc1/C=N/n1c(COc2ccccc2)n[nH]c1=S | 27µM | i | i | i | i | i
COc1cc(C=O)ccc1Oc1nc(Nc2ccc(F)cc2F)nc(N2CCOCC2)n1 | 21µM | i | i | i | i | i
Cc1nc(Nc2nc(-c3ccccc3)cc(=O)[nH]2)nc2ccccc12 | i | i | i | i | i | 25µM
O=C(N/N=C/c1cccc(O)c1)N/N=C/c1cccc(O)c1 | i | -53 | i | i | i | i
